Source: PubChem BioAssay (NCATS)
Records with an inconclusive call do not appear. Active and inactive are the calls of the source. Calls follow the shape of the dose curve; as a rule, active = well fitted inhibition curve with a large enough effect; inconclusive = small, poorly fitted or top-dose-only effect, or effect the other way; inactive = flat fitted curve, though single readings scatter.

Test: qHTS for Inhibitors of Plasmodium falciparum (GB4) proliferation (AID 504315); also: nearly all actives have a fitted effect of over 50% in size;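 as to activity change, negative = inhibition: 0% = DMSO vehicle and -100% = 0.29 µM artemisinin control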
Conditions: P. falciparum GB4 in erythrocytes, SYBR Green DNA, 72 h; series mostly up to 6.7 µM; activity change, negative = inhibition: at the top concentration
Method in brief: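 Erythrocytes infected with P. falciparum line (0.3% parasitemia, 2.5% hematocrit final) incubated with compounds 72 h at 37 °C, 5% CO2; SYBR Green lysis buffer added, fluorescence read next day. Normalized to 0.29 uM artemisinin and DMSO.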
Potency is read from the fitted curve at half-maximal effect.

Potency, inactive:
CC(=O)C1=C(C)N(Cc2ccccc2)C(=O)NC1c1ccc(Br)cc1 (stereo not given)

Potency, active:
C=CC[C@@H]1C=C[C@@H](Oc2ccc(OC)cc2)[C@H](CO)O1 1510 nM, COC(=O)N[C@@H](C=Cc1ccccc1)C(C(=O)OC)=C(C)NCc1ccccc1 1690 nM, COC(=O)C1=C(C(=O)OC)[C@@H]2N(C)c3ccc(OC)cc3[C@@]23C[C@@H](C(=O)OC)N(C(=O)NC(C)(C)C)C3=N1 1900 nM, CCCNC(=O)OC[C@H]1O[C@H](CCON=C(C)CCN2CCCc3nc(C)c(C)cc32)C=C[C@H]1Oc1ccc(OC)cc1 1900 nM, COC(=O)[C@H]1O[C@@H](c2cc(OC)c(C)c(OC)c2OCc2ccccc2)[C@H](C)[C@@H]2O[C@]12C 2130 nM, COc1ccc2c3c(c(=O)oc2c1)[C@H]1O[C@](c2ccsc2)(Cc2ccccc21)O3 1690 nM, COc1ccc([C@]23Cc4ccccc4[C@H](O2)C2=C(O3)C(=O)c3ccccc3C2=O)cc1 1690 nM, Cc1ccccc1Nc1oc(-c2ccccc2)nc1-c1ccccc1 1900 nM, C=CC[C@@H]1C=C[C@H](ON=C(C)CCN2CCCc3nc(C)c(C)cc32)[C@H](CO)O1 1900 nM, COc1ccc([C@]23Cc4ccccc4[C@H](O2)c2c(c4ccc(OC)cc4oc2=O)O3)cc1 1900 nM, CCOC(=O)OC[C@H]1O[C@H](C#Cc2ccc(C(C)(C)C)cc2)C=C[C@H]1OC(=O)OCC 1690 nM, C=CCCC1(C(=O)c2ccccc2)C(=O)C(CC=C(C)C)=C(OC)C(CC=C(C)C)(CCC=C(C)C)C1=O (stereo not given) 1690 nM, C=C(CO[C@@H]1C=C[C@@H](c2ccccc2)O[C@@H]1COC)c1ccccc1 1510 nM

Activity change, negative = inhibition, inactive:
CCC(C)CN1C(=O)NC(c2ccccc2)C(C(=O)OC)=C1C (stereo not given) 7.15%, CC12C=C(C=Cc3ccc(F)cc3)C(C)(C1)C(c1ccc(F)cc1)CC2=O (stereo not given) -9.46%, COC(=O)NC(c1ccccc1)c1c[nH]c2ccc(OC)cc12 (stereo not given) 6.45%, CCc1cc2c(nc1CC)CCN(CCC(C)=NO[C@@H](C)CN1CCCc3nc(C)c(C)cc31)C2 -16.1%, O=C1Nc2cccc(Br)c2[C@@]12O[C@H](COc1ccccc1)CC1=CCCC12 (stereo not given in full) -0.702%, CC12C=C(C=CCCc3ccco3)C(C)(C1)C(CCc1ccco1)CC2=O (stereo not given) 9.99%, CC1(OC(=O)c2ccco2)C(=O)C=C2C=C(c3ccsc3)OC=C2C1=O (stereo not given) 4.29%, C=C(C#Cc1ccc(OC)cc1)CCN1C=C(C(=O)OCC)C(c2ccccc2)NC1=O (stereo not given) -3.62%, CC(C)=CCN1C(=O)[C@]2(O[C@H](C)CC3=CCCC32)c2c(Br)cccc21 (stereo not given in full) -3.06%, COc1ccc(COC(=O)NN=C2C[C@@H](O)[C@@H](O)[C@@H]3[C@H]4C(=O)N([C@@H](C)c5ccccc5)C(=O)[C@@H]4CC[C@H]23)cc1 3.84%, N#CCCCSc1nnnn1-c1cc(C(F)(F)F)cc(C(F)(F)F)c1 -12.2%, COC(=O)C1=C(C)N(CCC(C)O)C(=O)N(C(C)=O)C1c1ccccc1 (stereo not given) -7.89%, CCN1C(=NCCCOC(C)C)N[C@@H](CCc2ccccc2)[C@H](C(=O)NCCCOC(C)C)[C@H]1C -8.89%, COc1ccc(NC2=CC(c3ccccc3)N(c3ccc(OC)cc3)C2=O)cc1 (stereo not given) 12.9%, C=CCN=C1NC(c2cccc(F)c2)C(C(=O)OC)=C(C)N1Cc1ccccc1 (stereo not given) -6.26%, CCCNC(=O)OC[C@H]1O[C@H](CCON=C(C)CCC(=O)OC[C@H]2O[C@H](C#Cc3ccccc3)C=C[C@H]2Oc2ccc(C)cc2)C=C[C@H]1Oc1ccc(OC)cc1 0.355%, COCOc1ccc(Br)cc1C(=O)[C@@H]1O[C@@H]1c1cccc(OC)c1 -13.2%, C[C@@H]1C=CCCO[C@]12C(=O)N(Cc1ccc(Br)cc1)c1cccc(Br)c12 -0.957%, COCCN1C(=O)C2=C(C1=O)C1N(C)c3ccccc3[C@@]13C[C@@H](CO)N(S(=O)(=O)c1ccc(OC)cc1)C3=N2 (stereo not given in full) -4.17%, CCN1C(=O)[C@@H]2[C@H]3[C@H](O)[C@H](O)CC(=NO[C@H](C)c4cn([C@@H]5COC[C@@H]5O)nn4)[C@@H]3CC[C@H]2C1=O 13.6%, CCN1C(=O)NC(c2ccco2)C(C(C)=O)=C1C (stereo not given) 12.2%, C=CCN=C1NC(CCc2ccccc2)C(C(=O)OC)=C(C)N1CC (stereo not given) -16.4%, CCOC(=O)CCN1C(=O)[C@@H]2[C@H]3[C@H](O)[C@H](O)CC(=NNC(=O)OCc4ccccc4)[C@H]3CC[C@H]2C1=O -0.371%, O=S(=O)(CCc1ccccc1)c1nnnn1C1CCCCC1 -9.58%, C[C@@H]1CC[C@H]2C(=O)O[C@H](COc3ccc(C(C)(C)C)cc3)CN2[C@@H]1c1ccc(Br)cc1 8.61%, COC(=O)c1ccc(CN2C(=O)[C@]3(OCCC=C[C@@H]3C)c3ccccc32)cc1 -9.07%
